# Source: a collection of fitness landscapes (doi:10.1016/j.celrep.2020.107928)
# The full ranking holds about 81,000 sequences; the median of “one-hybrid fitness for binding NBS DNA” is about -0.1, and the highest 2% start at about 0.36. The list comes from a sample in which the highest values are over-represented; it also holds similar and randomly drawn sequences.
# B1: Caulobacter ParB omega fusion; a variant is named by its letters at X, in order, B8GW30 (parent)
# chain: MESVVVGEPGMSEGRRGLGRGLSALLGEVDAAPAQAPGEQLGGSREAPIEILQRNPDQPRRTFREEDLEDLSNSIREKGVLQPILVRPSPDTAGEYQIVAGERAWRAAQRAGLKTVPIMVRELDDLAVLEIGIIENVQRADLNVLEEALSYKVLMEKFERTQENIAQTIGKSXSHVANXMRLLXLPDEVQSYLVSGELTAXHARAIAAAADPVALAKQIIEGGLSVRETEALARKAPNLSAGKSKGGRPPRVKDTDTQALESDLSSVLGLDVSIDHRGSTGTLTITYATLEQLDDLCNRLTRGI
# Variants of: B1
# Test: one-hybrid fitness for binding NBS DNA (the Noc-binding site; scaled: cognate 1, non-cognate 0); higher = stronger binding
# Settings: with NBS DNA site
# In short: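 Fitness is the rescaled log change in variant-to-wild-type read ratio, measured by Illumina sequencing of plasmids before and after bacterial one-hybrid selection. The scale puts cognate at 1 and non-cognate at 0. Selection of Caulobacter ParB libraries, four specificity codons randomised, took place in E. coli USO with a HIS3 reporter, site 19 bp from the promoter, over 48 hours at 37°C on M9-minus-histidine with 0.1 mM IPTG and 5 mM 3-AT.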
row,Variant,one-hybrid fitness for binding NBS DNA
1,QQIY,≤ 0.2
2,QQPN,≤ 0.2
3,QQIR,0.435
4,QQPP,≤ 0.2
5,QQIC,≤ 0.2
6,QQPR,0.365
7,IMNC,≤ 0.2
8,QCIE,≤ 0.2
9,GPNL,≤ 0.2
10,RRPT,0.694
11,RRIT,0.788
12,RPPT,≤ 0.2
13,RRIP,≤ 0.2
14,RCPT,≤ 0.2
15,RCIT,0.289
16,QIKI,≤ 0.2
17,GQNR,≤ 0.2
18,PQLG,≤ 0.2
19,QMQD,≤ 0.2
20,DMRR,≤ 0.2
21,QMYR,0.507
22,QMRR,1.02
23,QMHN,≤ 0.2
24,QMYF,≤ 0.2

row,Variant,one-hybrid fitness for binding NBS DNA
1,QMQN,≤ 0.2
2,QMQR,0.55
3,QMHP,≤ 0.2
4,QMHR,0.647
5,QMER,0.324
6,NMRR,≤ 0.2
7,YCIR,≤ 0.2
8,PWLA,≤ 0.2
9,PATL,≤ 0.2
10,QMNH,0.284
11,QMGR,0.591
12,QMIP,≤ 0.2
13,QMDD,≤ 0.2
14,QMGK,0.221
15,QMGC,≤ 0.2
16,QMIR,0.398
17,QMNN,≤ 0.2
18,QMNR,0.637
19,QMPR,0.323
20,QMDR,0.403
21,QMDF,≤ 0.2
22,KASM,≤ 0.2
23,RNWE,≤ 0.2
24,WRSG,≤ 0.2

row,Variant,one-hybrid fitness for binding NBS DNA
1,HNPS,≤ 0.2
2,AKVR,≤ 0.2
3,ERAT,≤ 0.2
4,FHRT,≤ 0.2
5,HTGY,≤ 0.2
6,KAEC,≤ 0.2
7,QAVP,≤ 0.2
8,CWTT,≤ 0.2
9,THIP,≤ 0.2
10,NAAC,≤ 0.2
11,FHTW,≤ 0.2
12,GAEY,≤ 0.2
13,QHSR,0.51
14,QSSP,≤ 0.2
15,QKSR,0.65
16,QISR,0.386
17,QHSN,≤ 0.2
18,QSSR,0.526
19,QHSD,≤ 0.2
20,QKSN,≤ 0.2
21,QKSD,≤ 0.2
22,QSSD,≤ 0.2
23,QISP,≤ 0.2
24,QISS,0.228

row,Variant,one-hybrid fitness for binding NBS DNA
1,RKLW,≤ 0.2
2,VHYS,≤ 0.2
3,PGDT,≤ 0.2
4,KQTL,≤ 0.2
5,HGQT,≤ 0.2
6,APTM,≤ 0.2
7,HNIL,≤ 0.2
8,QPSH,≤ 0.2
9,QCSR,0.614
10,QASP,≤ 0.2
11,QPSP,≤ 0.2
12,QTSR,0.786
13,QPSR,0.44
14,QASR,0.482
15,QGSR,≤ 0.2
16,QWSR,0.229
17,QASH,≤ 0.2
18,QTSD,≤ 0.2
19,QTSH,0.321
20,RVGY,≤ 0.2
21,YYRE,≤ 0.2
22,EWTK,≤ 0.2
23,SFAV,≤ 0.2
24,RSFI,≤ 0.2

row,Variant,one-hybrid fitness for binding NBS DNA
1,ETCC,≤ 0.2
2,HGGG,≤ 0.2
3,QTAK,≤ 0.2
4,QMSD,≤ 0.2
5,QMSN,≤ 0.2
6,QMSR,0.557
7,KFFY,≤ 0.2
8,TGSL,≤ 0.2
9,HQMR,≤ 0.2
10,YVSG,≤ 0.2
11,IRIE,≤ 0.2
12,RCTT,0.518
13,RHTH,≤ 0.2
14,RHTT,0.427
15,RTTT,0.543
16,RRTG,0.331
17,RPTT,≤ 0.2
18,RFTT,0.269
19,RRTQ,0.243
20,RTTD,≤ 0.2
21,RRTT,0.716
22,RHTD,≤ 0.2
23,RTTN,≤ 0.2
24,QQII,≤ 0.2

row,Variant,one-hybrid fitness for binding NBS DNA
1,KSMI,≤ 0.2
2,KVWM,≤ 0.2
3,KATR,≤ 0.2
4,ALTC,≤ 0.2
5,AHCL,≤ 0.2
6,HGAA,≤ 0.2
7,HRGN,≤ 0.2
8,REMS,≤ 0.2
9,CAHR,≤ 0.2
10,LWHP,≤ 0.2
11,QELW,≤ 0.2
12,YGQC,≤ 0.2
13,WRES,≤ 0.2
14,YVSL,≤ 0.2
15,HMQS,≤ 0.2
16,LYTW,≤ 0.2
17,RKTC,0.275
18,RLTN,≤ 0.2
19,RLTD,≤ 0.2
20,RGTT,≤ 0.2
21,RSTT,0.426
22,RKTP,≤ 0.2
23,RLTT,0.454
24,RMTL,≤ 0.2

row,Variant,one-hybrid fitness for binding NBS DNA
1,RKTT,0.666
2,RETT,≤ 0.2
3,RMTK,≤ 0.2
4,RMTT,0.434
5,DHNC,≤ 0.2
6,YATH,≤ 0.2
7,QISK,≤ 0.2
8,CLVT,≤ 0.2
9,DRWC,≤ 0.2
10,SNWL,≤ 0.2
11,SNVR,≤ 0.2
12,DAAD,≤ 0.2
13,TRAA,≤ 0.2
14,DDQR,≤ 0.2
15,RITT,0.421
16,RITG,≤ 0.2
17,RATQ,≤ 0.2
18,RITF,≤ 0.2
19,RATT,0.415
20,RATK,≤ 0.2
21,TSFV,≤ 0.2
22,LPSF,≤ 0.2
23,RRWF,≤ 0.2
24,RRWS,0.628

row,Variant,one-hybrid fitness for binding NBS DNA
1,RRWD,≤ 0.2
2,RRWH,0.401
3,RRWP,≤ 0.2
4,RRWN,0.222
5,HLQS,≤ 0.2
6,MSNG,≤ 0.2
7,HQPF,≤ 0.2
8,PSTH,≤ 0.2
9,GLWQ,≤ 0.2
10,RYTT,0.461
11,RYTN,≤ 0.2
12,RYTK,≤ 0.2
13,RYTC,≤ 0.2
14,RYTR,0.469
15,RYTS,0.453
16,RYTH,≤ 0.2
17,RYTP,≤ 0.2
18,RYTD,≤ 0.2
19,TSVC,≤ 0.2
20,LPCE,≤ 0.2
21,YSAT,≤ 0.2
22,QALP,≤ 0.2
23,QMLD,≤ 0.2
24,QSLR,0.452

row,Variant,one-hybrid fitness for binding NBS DNA
1,QALR,0.424
2,QKLP,≤ 0.2
3,QSLD,≤ 0.2
4,QMLR,0.5
5,QKLR,0.491
6,QKLN,≤ 0.2
7,QMLH,≤ 0.2
8,QALH,≤ 0.2
9,QSLH,≤ 0.2
10,DSDF,≤ 0.2
11,RWRC,≤ 0.2
12,PLVT,≤ 0.2
13,DMHW,≤ 0.2
14,TRSF,≤ 0.2
15,IKKC,≤ 0.2
16,QHLH,≤ 0.2
17,QHLP,≤ 0.2
18,QTLN,≤ 0.2
19,QPLR,≤ 0.2
20,QILR,0.335
21,QCLR,0.562
22,QHLR,0.445
23,QTLH,0.223
24,QTLR,0.639

row,Variant,one-hybrid fitness for binding NBS DNA
1,WSWT,≤ 0.2
2,AVHS,≤ 0.2
3,GHKE,≤ 0.2
4,MTRR,0.273
5,QQAN,≤ 0.2
6,QQYP,≤ 0.2
7,QQAR,0.654
8,DQRR,≤ 0.2
9,QQHR,0.683
10,QQYR,0.578
11,QQAP,≤ 0.2
12,DQYR,≤ 0.2
13,QQHG,≤ 0.2
14,QQRR,1.09
15,QQHF,≤ 0.2
16,QQRE,0.332
17,KIQL,≤ 0.2
18,YWII,≤ 0.2
19,AFHM,≤ 0.2
20,TVSR,≤ 0.2
21,PDRQ,≤ 0.2
22,TNMG,≤ 0.2
23,QQGC,≤ 0.2
24,QQLR,0.567

row,Variant,one-hybrid fitness for binding NBS DNA
1,QQLG,≤ 0.2
2,QQCR,0.63
3,QQGK,≤ 0.2
4,QQFR,0.491
5,QQCD,≤ 0.2
6,NQFR,≤ 0.2
7,QQGR,0.672
8,QQLM,≤ 0.2
9,QQCK,≤ 0.2
10,TPFT,≤ 0.2
11,ATSG,≤ 0.2
12,VDTI,≤ 0.2
13,HTCG,≤ 0.2
14,PHKP,≤ 0.2
15,NAEM,≤ 0.2
16,IYRA,≤ 0.2
17,LQHD,≤ 0.2
18,WGPQ,≤ 0.2
19,LPFS,≤ 0.2
20,QQWY,≤ 0.2
21,QQSC,≤ 0.2
22,QQSR,0.635
23,QQQR,0.586
24,QQWM,≤ 0.2

row,Variant,one-hybrid fitness for binding NBS DNA
1,QQEG,≤ 0.2
2,QQQD,≤ 0.2
3,QQEY,≤ 0.2
4,QQWR,0.514
5,QQQP,≤ 0.2
6,QQER,0.426
7,QQSG,≤ 0.2
8,YILL,≤ 0.2
9,KDKK,≤ 0.2
10,ANDS,≤ 0.2
11,PLNC,≤ 0.2
12,EYLC,≤ 0.2
13,RVEC,≤ 0.2
14,GVRI,≤ 0.2
15,ESSI,≤ 0.2
16,DESV,≤ 0.2
17,QCGN,≤ 0.2
18,QSGS,0.358
19,QCGH,0.282
20,QMGP,≤ 0.2
21,QMGN,≤ 0.2
22,QRGF,0.33
23,QPGS,≤ 0.2
24,QRGH,0.616

row,Variant,one-hybrid fitness for binding NBS DNA
1,QCGS,0.487
2,QPGN,≤ 0.2
3,QRGN,0.418
4,QMGS,0.42
5,NPLC,≤ 0.2
6,QMPM,≤ 0.2
7,ANEK,≤ 0.2
8,DSVS,≤ 0.2
9,KKWY,≤ 0.2
10,CPMG,≤ 0.2
11,LRFA,≤ 0.2
12,LPEF,≤ 0.2
13,WQTP,≤ 0.2
14,ANVT,≤ 0.2
15,ITKV,≤ 0.2
16,TWPS,≤ 0.2
17,FCRR,0.277
18,LVQT,≤ 0.2
